According to PubChem BioAssay:
The source made the active and inactive calls.

Assays:
[1] = A549 cell viability effects, profiling panel, calcein-AM fluorescence, 48 h, basal (AID 1162); details: higher = more signal
[2] = adipocyte viability effects, profiling panel, cell-based, 3T3-L1 adipocytes, calcein-AM fluorescence, 48 h, basal (AID 1163); details: 3T3-L1 adipocytes viability, higher = more signal
[3] = HepG2 cell viability effects, profiling panel, calcein-AM fluorescence, 48 h, basal (AID 1164); details: higher = more signal
[4] = MM1S cell viability effects, profiling panel, calcein-AM fluorescence, 48 h, basal (AID 1165); details: higher = more signal;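 further: viability of MM1S multiple myeloma cells under basal unstimulated conditions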
[5] = basal RPMI8226 viability, no added stimulus, profiling panel, cell-based, calcein-AM fluorescence, 48 h, PK04 Diversity Set (AID 1166); details: RPMI8226 myeloma viability, higher = more signal;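 further: cells grown under basal conditions without added stimulus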
[6] = basal HepG2 mitochondrial membrane potential changes, profiling panel, cell-based, JC-1 fluorescence, 24 h, 100 nL compound (AID 1167); details: higher = more signal
[7] = basal 3T3-L1 adipocyte mitochondrial potential changes, profiling panel, cell-based, JC-1 fluorescence, 3T3-L1 adipocytes, 24 h, 100 nL compound (AID 1168); details: JC-1 mitochondrial fluorescence, higher = more signal, called active from +8 up or from −8 down
[8] = basal RPMI8226 mitochondrial membrane potential changes, profiling panel, cell-based, JC-1 fluorescence, 24 h, 100 nL compound (AID 1169); details: RPMI8226 myeloma, JC-1 mitochondrial potential fluorescence, higher = more signal
[9] = basal MM1S mitochondrial membrane potential changes, profiling panel, cell-based, JC-1 fluorescence, 24 h, 100 nL compound (AID 1170); details: higher = more signal
[10] = A549 lung cancer cell viability effects, profiling panel, resazurin fluorescence, 24 h, PK04 Diversity Set (AID 1171); details: higher = more signal, called active from +8 up or from −8 down
Further: test concentration not given here.

Structure (SMILES)	z-score [1]	z-score [2]	z-score [3]	z-score [4]	z-score [5]	z-score [6]	z-score [7]	z-score [8]	z-score [9]	z-score [10]
COC(=O)[C@@]1(Cc2ccc(F)cc2)[C@H]2c3cc(C(=O)N4CCCC4)n(Cc4cc(F)cc5c4OCOC5)c3C[C@H]2CN1C(=O)c1ccccc1	-1.14	0.364	-1.02	-1.54	-1.55	3.05	-0.484 (inactive)	-0.512	-0.744	-1.02 (inactive)
COC(=O)[C@@]1(Cc2ccc(F)cc2)[C@H]2c3cc(C(=O)N(C)C)n(C)c3C[C@H]2CN1C(=O)c1ccccc1	0.888	-0.0909	-0.408	-0.364	-0.119	0.216	-0.574 (inactive)	-0.325	-0.481	-0.452 (inactive)
[N-]=[N+]=NCc1ccccc1[C@@H]1OC(c2ccc(OCCCO)cc2)=N[C@]1(Cc1ccccc1N=[N+]=[N-])C(=O)NCC(O)CO (stereo not given in full)	-0.619	0.0728	-0.326	-1.78	-1.57	-0.686	0.265 (inactive)	-1.2	-0.6	-1.09 (inactive)
COCCOC(=O)N1C(=O)[C@@]2(c3cc(C#CC4(O)CCCCCC4)ccc31)[C@H](c1ccc(O)cc1)N1[C@H](c3ccccc3)[C@H](c3ccccc3)OC(=O)[C@H]1[C@@H]2C(=O)N1CCCCCCC1	0.717	-0.854	0.98	-0.615	-1.83	-0.442	-0.943 (inactive)	-1.01	0.0446	-0.178 (inactive)
O=C1NC(=O)C2C1C=CC(C(O)c1ccc(B(O)O)cc1)N2Nc1ccc(Cl)cc1Cl (stereo not given)	-0.591	-1.33	-1.19	-1.62	-1.58	-1.75	-1.12 (inactive)	0.482	-0.682	-0.616 (inactive)
[N-]=[N+]=Nc1ccccc1C[C@@]1(C(=O)NCC(O)CO)N=C(c2ccc(OCCCO)cc2)O[C@@H]1c1ccccc1 (stereo not given in full)	0.378	-0.326	0.75	-0.39	-0.342	0.582	-0.186 (inactive)	-1.2	-0.145	-0.235 (inactive)
COC(=O)[C@@]1(Cc2ccccc2)N=C(c2ccc(OCCCO)cc2)O[C@H]1c1ccccc1CN=[N+]=[N-]	-2.95	-0.565	-5.45	-3.55	-3.96	-2.16	1.22 (inactive)	-1.13	-2.9	-5.77 (inactive)
CC(C)NC(=O)[C@@H]1c2ccccc2C(=O)N(Cc2ccccc2C(F)(F)F)[C@H]1c1ccc(CO)cc1	-0.385	-0.341	-0.052	-0.321	0.749	0.186	-1.81 (inactive)	0.317	0.0239	2.53 (inactive)
O=C1C[C@@](C(=O)NC2CC2)(c2ccc([N+](=O)[O-])cc2)[C@@H](c2ccc(CO)cc2)N1C1CCCCC1	1.91	1.24	-0.0212	-0.177	-1.3	1.28	0.0821 (inactive)	-0.00601	-1.18	1.04 (inactive)
O=C(N1CCOCC1)[C@@]1(Cc2ccccc2)COC(c2ccc(OCCCO)cc2)=N1	-0.114	0.893	-0.985	-1.6	-0.907	-1.12	0.0409 (inactive)	-0.856	-0.095	0.628 (inactive)
O=C(NC1CC1)[C@@H]1c2ccccc2C(=O)N(CC23CC4CC(CC(C4)C2)C3)[C@H]1c1ccc(CO)cc1	0.554	0.875	0.232	0.0732	0.202	1.49	0.397 (inactive)	0.555	-0.467	1.5 (inactive)
CCOC(=O)C[C@H]1[C@H](OC(=O)c2cc3ccccc3oc2=O)[C@@H](NC(=O)CC(C)C)c2cc(OCCCO)ccc2N1C(=O)Cc1ccc(OC)cc1	0.746	0.967	0.535	0.12	0.28	0.433	-0.119 (inactive)	0.421	0.328	-0.546 (inactive)
CCCC[C@H]1OB(O)C[C@H]2C1=C(COc1ccccc1)C[C@H]1C(=O)C=CC(=O)[C@H]12	0.696	-0.0337	0.176	-3.27	-3.25	-1.59	-0.201 (inactive)	-0.431	-1.08	0.121 (inactive)
COC(=O)[C@]1(CCC(=O)OC(C)(C)C)N=C(c2ccc(OCCCO)cc2)O[C@@H]1c1ccccc1N=[N+]=[N-]	-1.31	1.25	-0.527	-2.84	-3.53	0.874	1.78 (inactive)	-1.02	-1.57	-1.46 (inactive)
[N-]=[N+]=Nc1ccccc1C[C@]1(C(=O)N2CCOCC2)N=C(c2ccc(OCCCO)cc2)O[C@H]1c1ccccc1N=[N+]=[N-]	0.961	0.744	-0.621	-1.77	-2.98	1.81	-0.0199 (inactive)	-1.01	-2.03	-2.16 (inactive)
COc1ccc(C(O)C2C=CC3C(=O)N(c4ccccc4)C(=O)C3N2Nc2ccc(C#N)cc2)cc1OCc1ccccc1 (stereo not given)	0.233	-0.735	0.753	0.333	-0.692	-0.974	-1.14 (inactive)	-0.137	-0.222	0.141 (inactive)

Structure (SMILES)	z-score [1]	z-score [2]	z-score [3]	z-score [4]	z-score [5]	z-score [6]	z-score [7]	z-score [8]	z-score [9]	z-score [10]
COc1cc(CO)cc(I)c1O[C@H]1C=C(C(=O)NCCO)C[C@@H](NC2CCCCCC2)[C@@H]1O	-0.226	-0.174	0.806	-3.23	-0.334	1.09	0.426 (inactive)	-0.441	-3.21	0.406 (inactive)
C=CCC(OC(C)=O)[C@@H]1[C@@H](N(Cc2ccc(-c3ccccc3)cc2)C(=O)c2cccc3ccccc23)c2cc(OCCCO)ccc2N1C(=O)Cc1ccc(OC)cc1 (stereo not given in full)	-0.0276	0.725	-0.518	-0.536	-0.682	1.57	-1.63 (inactive)	0.78	0.401	-0.399 (inactive)
COC(=O)[C@@]1(Cc2ccccc2)[C@H]2c3cc(C(=O)N4CCCC4)n(Cc4ccc(OC)c(OC)c4)c3C[C@H]2CN1C(=O)c1ccccc1	0.126	0.106	-0.257	-0.571	-1.05	3.84	1.09 (inactive)	-0.73	-0.52	0.613 (inactive)
CC(C)(C)OC(=O)CC[C@@]1(C(=O)NCCN2CCOCC2)N=C(c2ccc(OCCCO)cc2)O[C@@H]1c1ccccc1CN=[N+]=[N-]	-0.34	-0.502	0.463	-0.0725	-0.749	0.777	-0.916 (inactive)	-0.29	-0.586	0.973 (inactive)
C=CC[C@@]1(C(=O)N(C)C)N=C(c2ccc(OCCCO)cc2)O[C@@H]1c1ccccc1CN=[N+]=[N-]	1.01	-0.114	1.41	-1.81	-1.58	1.67	0.53 (inactive)	-0.797	-0.479	0.189 (inactive)
CCCc1cc2c(n1CCc1ccc(Cl)cc1)C(C)C1CN(C(=O)c3ccccc3)C(C)(C(=O)OC)C21 (stereo not given)	-1.7	1.33	-0.534	-3.25	-4.74	4.02	-1 (inactive)	-0.78	-1.19	-1.94 (inactive)
COCCn1c(C(=O)N(C)C)cc2c1C[C@H]1CN(C(=O)c3ccccc3)[C@@](Cc3ccc(OC)cc3)(C(=O)OC)[C@@H]21	-0.615	-0.61	0.33	-0.479	-0.843	0.564	-0.722 (inactive)	0.0961	-1.52	-0.437 (inactive)
CCOC(=O)C[C@H]1[C@H](OC(=O)Cc2ccc3c(c2)OCO3)[C@@H](NC(=O)c2ccc3ccccc3n2)c2cc(OCCCO)ccc2N1C(=O)Cc1ccc(OC)cc1	0.703	0.867	1.03	0.406	-0.603	2.42	-0.115 (inactive)	0.167	-0.882	-0.64 (inactive)
NC(=O)N1C(=O)C2C(C1=O)C1C=C(CCCO)C2C(C2CC2)N1Cc1sc2ccccc2c1Cl (stereo not given)	1.01	0.66	0.839	-2.97	-0.868	0.709	0.0485 (inactive)	-0.0842	0.193	1.09 (inactive)
CC(C)C(CO)N1C(=O)[C@@H]2C3C(=O)OCCC/C=C\[C@H]3OC23C=CCN(Cc2ccccc2)C(=O)[C@@H]13 (stereo not given in full)	0.214	-0.0826	0.728	0.441	-0.0976	0.161	0.256 (inactive)	-0.687	0.942	0.777 (inactive)
C=CCC(OC(C)=O)[C@@H]1[C@@H](N(Cc2cc3ccccc3o2)C(=O)c2cccc3ccccc23)c2cc(OCCCO)ccc2N1C(=O)c1ccc2ccccc2n1 (stereo not given in full)	0.375	0.756	0.601	-1.14	-2.01	2.42	-0.961 (inactive)	-0.211	-0.245	-0.985 (inactive)
O=C(NCC(O)CO)[C@@]1(CCS(=O)(=O)c2ccccc2)N=C(c2ccc(OCCCO)cc2)O[C@H]1c1ccccc1 (stereo not given in full)	0.433	0.719	-0.4	-1	-2.47	0.956	-0.874 (inactive)	-0.694	-0.745	-0.0521 (inactive)
COCCOC(=O)N1C(=O)[C@@]2(c3cc(C#CCC(C(=O)OC)C(=O)OC)ccc31)[C@H](C(=O)Nc1nc3ccccc3s1)[C@H]1C(=O)O[C@H](c3ccccc3)[C@H](c3ccccc3)N1[C@@H]2c1ccc(O)cc1	-0.857	0.401	-0.277	0.0422	-0.23	-2.45	-2.24 (inactive)	0.467	0.258	0.677 (inactive)
COc1cc(OC)c(C(O)C2C=CC3C(=O)N(c4ccccc4)C(=O)C3N2Nc2ccc(C(C)C)cc2)cc1Br (stereo not given)	2.48	-1.15	1.49	-0.534	-0.203	-0.115	-0.171 (inactive)	-0.126	-0.66	-0.101 (inactive)
CCOC(=O)C1=CCC(c2cc3ccccc3[nH]2)N(CCN2CC(C(=O)OCC)=CCC2c2cc3ccccc3[nH]2)C1 (stereo not given)	-0.638	0.552	0.105	0.183	-0.54	-0.4	-0.73 (inactive)	-0.111	-1.83	0.161 (inactive)
